A3A deaminase – inhibitors of human APOBEC3A DNA deaminase. inhibition, % at 20 µM. actives 0.41% (n = 330,000). recombinant A3A, FAM/TAMRA ssDNA deamination fluorescence. P31941;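 active means at least 40% inhibition at 20 µM here, with at most 30% in a related deaminase screen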
Target sequence (P31941 whole entry, looked up): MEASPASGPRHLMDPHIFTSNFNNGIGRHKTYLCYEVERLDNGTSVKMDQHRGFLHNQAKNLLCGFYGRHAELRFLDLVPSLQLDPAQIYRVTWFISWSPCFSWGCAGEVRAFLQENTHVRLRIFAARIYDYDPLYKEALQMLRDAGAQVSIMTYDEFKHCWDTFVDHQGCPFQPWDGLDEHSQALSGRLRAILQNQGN
ALR H2O2 inh – inhibitors of human sulfhydryl oxidase ALR; actives 3.8% (n = 290,000); P55789; AID 485317; purified ALR, DTT oxidation, H2O2 HRP-luminol luminescence; inhibition, % (concentration not given with the values);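 active means mean replicate inhibition above about 79%, with every replicate also reaching it, limit read from the data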
Target sequence (P55789 whole entry, looked up): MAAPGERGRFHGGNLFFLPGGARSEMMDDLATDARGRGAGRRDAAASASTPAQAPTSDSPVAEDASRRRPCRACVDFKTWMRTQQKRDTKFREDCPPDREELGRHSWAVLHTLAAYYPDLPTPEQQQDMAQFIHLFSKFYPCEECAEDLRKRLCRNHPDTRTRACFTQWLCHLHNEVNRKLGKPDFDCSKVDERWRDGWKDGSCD
PHOSPHO1 block – blocks human PHOSPHO1 phosphatase activity; Q8TCT1; recombinant PHOSPHO1, absorbance phosphatase assay; inhibition, % at 13.3 µM; actives 1.1% (n = 290,000); AID 1565; in the data active means inhibition above about 60%
aDG glyco act – alpha-DG glycosylation activation; actives 0.22% (n = 360,000); activation, % at 10 µM; Pro5-aDG cells, alpha-DG glycosylation AlphaScreen (IIH6); 0% Pro5, 100% B10-LARGE cell signal; AID 624168;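 active means activation of at least 8% versus controls, or a plate z-score of at least 8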;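 further: Pro5 are CHO cells carrying HIG-tagged alpha-DG that lacks glycosylation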
APOBEC3G inh – blocks human APOBEC3G single-stranded DNA deamination; Q9HC16; recombinant A3G, ssDNA deamination FAM/TAMRA fluorescence; inhibition, % at 20 µM; actives 0.28% (n = 330,000); AID 493012;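 active means inhibition of at least 40% at 20 µM, with no more than 30% in the related APOBEC3A deaminase screen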
rCAG RNA binder – molecules binding r(CAG) RNA repeats. r(CAG) RNA repeat, TO-PRO-1 dye displacement fluorescence. inhibition, % at 3 µM. actives 1.3% (n = 370,000);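 active means inhibition above the plate cutoff, the mean of all test compounds on that plate plus 3 SD, cut at about 35% in these data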;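 further: higher means more dye released from RNA so lower well fluorescence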
A number is an active result; . = inactive; / = no result given. A selection: hits, their analogues and other compounds. The true share with any hit is near 5.4%.

SMILES	A3A deaminase	ALR H2O2 inh	PHOSPHO1 block	aDG glyco act	APOBEC3G inh	rCAG RNA binder
CC(=O)Nc1sc(N)nc1-c1ccccc1	.	.	80.3	.	.	.
Cc1ccn2cc(-c3ccc(O)c(O)c3)nc2c1	.	99.0	.	.	.	.
O=C(NCc1ccccc1)[C@@H]1CCCN1C(=O)[C@H]1CCCN1C(=O)c1ccccc1	/	/	/	/	/	.
Cc1cc(=O)oc2cc(O)ccc12	.	.	/	.	.	.
CCCCCCCCN1CN2Cc3cc(F)ccc3C2CS1(=O)=O (configuration not stated)	/	/	/	/	/	.
CCn1c(COc2ccc(C)cc2)nnc1SCc1ccc(C#N)cc1	.	.	94	.	.	.
c1ccc(COn2c(-c3ccccc3)nc3c2CCc2nonc2-3)cc1	.	.	.	.	.	.
CN1CCN(CCCN2c3ccccc3Sc3ccc(Cl)cc32)CC1	.	99	.	.	.	.
O=C(CSC1=Nc2ccccc2C2CC=NN12)Nc1ccc(F)cc1Cl (configuration not stated)	.	.	.	.	.	.
COc1ccc(C(Nc2ccccn2)c2oc(CO)cc(=O)c2O)cc1 (configuration not stated)	.	98	.	.	.	.
CC1CCCC(C)N1/N=C/c1ccc(O)c(O)c1 (configuration not stated)	.	99	.	.	.	.
CCOC(=O)CN=C1CC(C)(C)CC2=C1Sc1ncnc(N(C)C)c1N2	.	/	97	.	.	/
O=C(NCC1CC1)c1ccc(Nc2nc3ccc(Br)cc3[nH]2)cc1	.	97.8	.	.	.	.
O=C(NCc1cccnc1)C(=O)NCC(c1ccco1)N1CCOCC1 (configuration not stated)	.	.	.	.	.	.
COc1ccc(S(=O)(=O)Cc2ccc(C(=O)N3CCc4ccccc4C3)o2)cc1	.	97	.	.	.	.
CCN(CC)c1ccc(N=Cc2ccc(N(CC)CC)cc2O)cc1	.	.	.	.	.	.
Cc1[nH]c2ccccc2c1C(c1ccncc1)N1CCC(C)CC1 (configuration not stated)	.	97	.	.	.	.
CCC(=O)OCCNc1cc(Sc2nccn2C)c2nonc2c1[N+](=O)[O-]	/	97.1	.	.	/	.
CCOC(=O)C1=C(O)/C(=C\c2ccc(O)c(OCC)c2)N=C1C	.	95	.	.	.	.
Clc1ccc(C=NN2CCCCCC2)cc1	/	/	/	.	/	.
O=C(NCc1ccccc1)[C@H]1CCCN1C(=O)[C@H]1CCCN1C(=O)C1CCCCC1	/	/	/	/	/	.
CC(C)(C)c1csc(NC(=O)CSC2=NCCS2)n1	.	99.3	.	.	.	.
O=C(Nc1ccc(F)cc1)OCc1cn(Cc2c(F)cccc2F)nn1	/	/	/	/	/	.
O=C(CSc1nnc(COc2ccccc2)n1-c1ccccc1)c1ccccc1	.	.	76	.	.	.
COC(=O)N1C[C@H](OCc2cn(-c3cc(Cl)cc(Cl)c3)nn2)[C@H](OCc2cn(-c3cc(Cl)cc(Cl)c3)nn2)C[C@@H]1c1ccccc1Br	/	/	/	/	/	.
SMILES	A3A deaminase	ALR H2O2 inh	PHOSPHO1 block	aDG glyco act	APOBEC3G inh	rCAG RNA binder
C=CC[C@H]1c2ccccc2[C@H]2N3N=Cc4ccccc4[C@H]3[C@H](CCc3ccccc3)C(=O)N2N1C(=O)c1ccccc1	/	/	/	/	/	.
COC(=O)[C@]12C[C@H](CC(=O)NCC3CCCCC3)C(=O)N(Cc3ccco3)C1=C[C@H](C1CCCC1)O[C@@H]2C	/	/	/	/	/	.
COC(=O)C[C@H]1CC[C@@H]2[C@H](COc3ccc(NC(=O)c4cccc(Cl)c4)cc3C(=O)N2C)O1	/	/	/	/	/	.
CCc1nc2n[nH]c(N)c2c2c1CSC(C)(C)C2	.	87	.	.	.	.
COc1ccc(OCC(=O)NNc2c3ccccc3nc3ccccc23)cc1	.	100	.	.	.	.
CCNC(=O)c1sc(=S)n(CC)c1N	.	99.4	.	.	.	.
O=C(N/N=C/c1ccc(O)c(O)c1)c1cccc(S(=O)(=O)N2CCCC2)c1	.	99	/	.	.	.
Cc1ccc(C2CCC3(CCC(=O)N3CCOC(=O)Nc3ccc(F)cc3)CC2)cc1 (configuration not stated)	/	/	/	/	/	.
COC(=O)C1=C(C)N(Cc2cccc(C(F)(F)F)c2)C(=NCc2ccc3c(c2)OCO3)NC1CCc1ccccc1 (configuration not stated)	/	/	/	/	/	.
COCc1cc(C)nc(N2CCCCC2)c1C#N	.	.	.	.	.	.
CCSc1ccc2c(c1)N(CCCN1CCN(C)CC1)c1ccccc1S2	.	97	/	.	.	.
O=C(CSc1nnc(Cc2ccccc2)n1-c1ccccc1)NNC(=O)Cc1ccccc1	.	98	.	.	.	.
[O-]/C(=C(\C(=S)Nc1cccc2ccccc12)[n+]1ccccc1)c1ccc2c(c1)OCCO2	.	/	85	.	.	.
O=c1[nH]c(/C=C\c2ccc(O)cc2)nc(O)c1[N+](=O)[O-]	.	97	.	.	.	.
CC1=Nn2c(nnc2-c2ccccc2Cl)SC1	.	.	73.8	.	.	.
COC(=O)c1cc(S(=O)(=O)N2CCN(C(C)=O)CC2)cn1C	/	/	/	/	/	.
Clc1c(CSc2nc3ccccc3o2)nc2ccccn12	.	98	.	.	.	.
Cc1cc(C)c2c(c1)NC(C(=O)O)C1CC=CC21 (configuration not stated)	.	/	.	.	.	58.5
O=S1(=O)c2ccc(N3CCN(Cc4ccccc4F)CC3)cc2Oc2ccccc2CN1Cc1cn(Cc2ccccc2C(F)(F)F)nn1	/	/	/	/	/	.
O=C(NC1CCCCN(Cc2cccc(C(F)(F)F)c2)C1=O)C1C2CC3CC(C2)CC1C3 (configuration not stated)	/	/	/	/	/	.
C=CCN1[C@H](C#N)[C@@H](c2ccc(Br)cc2)[C@H]1CO	/	/	/	/	/	.
CCNC(=O)N1CCN(c2ccc(N3CCN(Cc4ccccc4)[C@@H](C)C3)c(C)c2)[C@H](C)C1	/	/	/	/	/	.
COc1ccc(NC(=O)Cc2nnc(SCC(=O)Nc3nccs3)n2C)cc1	.	.	.	.	.	.
COc1ccc(Cn2cc(CN3[C@@H](CC(C)C)COc4ccc(Cl)cc4S3(=O)=O)nn2)cc1	/	/	/	/	/	.
COCCn1c(SCc2nc3sc(C(=O)OC)c(C)c3c(=O)[nH]2)nc2ccccc21	.	.	92	.	.	.
SMILES	A3A deaminase	ALR H2O2 inh	PHOSPHO1 block	aDG glyco act	APOBEC3G inh	rCAG RNA binder
CCOc1ccccc1NC(=O)NNC(=O)CCn1nc(C)c([N+](=O)[O-])c1C	/	/	/	/	/	.
O=Cc1cccc(OC(=O)/C=C/c2ccco2)c1	.	98.2	.	.	.	.
O=C1COc2ccc(C(=O)CSc3nc4ccccc4c(=O)n3-c3ccc(Cl)c(Cl)c3)cc2N1	.	.	.	.	.	.
O=c1cc(CO)oc(C(Nc2ccccn2)c2ccc(F)cc2)c1O (configuration not stated)	.	98	.	.	.	.
Cc1ccc(S(=O)(=O)N(C)[C@H]2C[C@H]3c4cc(-c5ccccc5C)ccc4CCN3C[C@H]2[C@H](C)O)cc1	/	/	/	/	/	.
Cc1ccccc1N1C(=O)C2C3CC(=O)C(c4ccccc43)C2C1=O (configuration not stated)	.	.	.	.	.	.
Nc1ccc(NC(=O)c2cccc(C(=O)Nc3ccc(N)cc3Cl)c2)c(Cl)c1	.	99.4	.	.	.	.

Screening data from PubChem BioAssay.
